FBW7 act: FBW7 E3 ligase activators, primary screen, biochemical, AlphaScreen, human; F-box/WD repeat-containing protein 7 (Homo sapiens), Q969H0; normalized activity (activation), % at 26.1 µM; 0.13% of 650,000 active; AlphaScreen FBW7–phospho-cyclin E peptide binding, activator screen; in the data active means normalized activity above about 1.9%;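 further: purified mutant Fbw7 with reduced substrate affinity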
TEAD-YAP inh: TEAD-YAP interaction inhibition, primary screen, TEAD-YAP interaction inhibitor project, luminescence, HEK-TIYL cells; TEAD-Gal4/YAP UAS-luciferase luminescence; inhibition, % at 9.12 µM; 1.4% of 640,000 active; AID 1259422, 2018; in the data active means inhibition above about 32%
MITF inh: MITF inhibitors, primary screen, biochemical, AlphaScreen, human | Microphthalmia-associated transcription factor (Homo sapiens), O75030 | AlphaScreen MITF homodimerization, bead proximity signal | inhibition, % at 2.6 µM | 0.91% of 650,000 active; in the data active means inhibition above about 50%
GPR151 ag: activators of human GPR151, primary screen, cell-based, PathHunter beta-arrestin, luminescence | 1% of 650,000 active | PathHunter beta-arrestin GPR151 cells | activation, % at 11.2 µM | G-protein coupled receptor 151 (Homo sapiens), Q8TDV0 | AID 1508602, 2020; in the data active means activation above about 4.9%
GPR151 conf act: GPR151 activators, triplicate retest, confirmation, cell-based, PathHunter beta-arrestin, luminescence; shares compounds with GPR151 ag; GPR151 PathHunter beta-arrestin cells, 90 min; % of EA-reagent control over plate median; activation, % at 11.2 µM; 6,700 tested, under 10 active; AID 1508609, 2020;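 active means mean percent activation across replicates above the confirmation screen cutoff of 4.91%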
GPR119 ag: GPR119 activators in beta-arrestin cells, counter-screen for GPR151 activator project, cell-based, PathHunter beta-arrestin, luminescence, triplicate | shares compounds with GPR151 ag | 90 min; 0 = compound-well median, 100 = enzyme-acceptor control | activation, % at 11.2 µM | 0.3% of 6,700 active | AID 1508611, 2020;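 active means mean percent activation in the counterscreen above 29.09%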;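 further: counterscreen on off-target GPR119 to flag nonselective hits from the GPR151 activator screen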
Target sequence (Q8TDV5 whole entry, looked up): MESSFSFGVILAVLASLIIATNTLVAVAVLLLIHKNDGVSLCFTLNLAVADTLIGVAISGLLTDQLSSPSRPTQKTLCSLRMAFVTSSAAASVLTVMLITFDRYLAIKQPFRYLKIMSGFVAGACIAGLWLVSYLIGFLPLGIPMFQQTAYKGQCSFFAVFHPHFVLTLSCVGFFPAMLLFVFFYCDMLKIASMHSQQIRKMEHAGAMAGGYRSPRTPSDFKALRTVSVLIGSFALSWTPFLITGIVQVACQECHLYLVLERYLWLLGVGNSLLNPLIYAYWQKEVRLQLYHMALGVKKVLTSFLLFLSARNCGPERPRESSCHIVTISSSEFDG
Numbers stand for hits; n = inactive; x = no result given. Compounds with a hit are over-represented: about 3.5% of the library has one in this group of screens.

SMILES	FBW7 act	TEAD-YAP inh	MITF inh	GPR151 ag	GPR151 conf act	GPR119 ag
O=c1oc2c3c(ccc2c2c1CCC2)OCN(c1ccc(F)cc1)C3	n	n	n	5.1	n	n
OC(COc1ccc2ccccc2c1Cl)Cn1ccnc1 (centres undefined)	n	n	n	5.0	n	n
CCOC(=O)c1cc(-c2ccccc2)oc1CN1CCOCC1	n	n	n	8.9	n	n
CNC(=O)c1cc(F)c(F)cc1Nc1cc(Nc2ccc(N3CCOCC3)cc2OC)ncc1C(F)(F)F	n	n	n	n	x	x
CCc1ccc(CN2CCN(C(=O)c3ccccc3)CC2)cc1	n	n	n	n	x	x
N#Cc1c(C(F)(F)F)cc(NCCN2CCOCC2)n2c1nc1ccccc12	n	n	n	n	x	x
Cc1cc2cc3c(cc2n2c(=O)n(CCN(C)C)nc12)OCO3	n	n	n	n	x	x
Cc1ccc(Cn2c(CN3CCCC(C)C3)nc3c2c(=O)n(C)c(=O)n3C)cc1 (centres undefined)	n	n	n	4.9	n	n
O=S(=O)(c1ccc(F)cc1)N1CCN(C2CC3CCC2C3)CC1 (centres undefined)	n	n	n	n	x	x
COc1cccc(C(=O)N2c3ccccc3NC(=O)CC2C)c1 (centres undefined)	n	n	n	n	x	x
Cc1cc(C)cc(NC(=O)CN2CCC(C(=O)NCc3nc4ccccc4[nH]3)CC2)c1	n	n	n	n	x	x
O=C(NCC(c1ccco1)S(=O)(=O)c1cccs1)c1ccco1 (centres undefined)	n	n	n	n	x	x
O=C1CC(c2ccccc2)CC2=C1C(c1ccc(Cl)cc1Cl)N(C(=O)C1CC1)c1ccccc1N2 (centres undefined)	n	n	n	n	x	x
CC(C)(C)c1nnc2sc(SCC(=O)Nc3ccc(Br)cc3)nn2c1=O	n	n	n	n	x	x
O=C(c1ncoc1-c1cccs1)N1CCN(c2ccccc2F)CC1	n	n	n	5.1	n	n
CCOC(=O)/C(=C\c1ccco1)NC(=O)c1ccccc1I	n	n	n	12	n	n
CCCCC[C@@](C)(O)/C=C/[C@@H]1C(C/C=C\CCCC(=O)O)[C@@H](O)C[C@H]1O (some centres undefined)	x	x	n	7.1	n	n
COc1ccc(-c2ccc(/C=N/N3C(=O)C4C5C=CC(C6CC56)C4C3=O)o2)c([N+](=O)[O-])c1 (centres undefined)	n	n	n	5.0	n	n
Cc1cc(C)c2nc(N(CCn3cccn3)C(=O)C3CC3)sc2c1	n	n	n	6.1	n	n
O=C(NC1CCN(C(=O)Nc2cccc(F)c2)CC1)c1cccc(F)c1	n	n	n	n	x	x
CC(=O)Nc1ccc(C(=O)NCCNC(=O)Cc2ccc(F)cc2)cc1	n	n	n	5.5	n	n
COc1cccc(CNS(=O)(=O)c2ccc(-c3ncnc4[nH]ccc34)cc2F)c1	n	n	n	5.0	n	n
Oc1oc(-c2cccc3ccccc23)nc1C=Nc1cccnc1	n	n	n	n	x	x
CCC1CCCCN1C(=O)CSc1nc2nc(C)c(Cc3ccccc3C)c(C)n2n1 (centres undefined)	n	n	n	5.2	n	n
Cc1cccc(C(=O)n2nc(-c3cccnc3)nc2NCc2cccs2)c1	n	n	n	n	x	x
SMILES	FBW7 act	TEAD-YAP inh	MITF inh	GPR151 ag	GPR151 conf act	GPR119 ag
CCn1c(=NC(=O)c2ccco2)sc2cccc(OC)c21	n	n	n	5.0	n	n
O=C(COc1ccc(Cl)cc1Cl)Nc1cc(-c2ccccc2)nn1CCO	n	n	n	5.9	n	n
CCOC(=O)C1CCCN(c2ccc(NC(=O)c3snc4c(=O)[nH]cnc34)cc2)C1 (centres undefined)	n	n	n	7.4	n	n
CC1=C(C(=O)Nc2nc3ccccc3s2)C(c2ccc(C)cc2)C2=C(CC(C)(C)CC2=O)N1 (centres undefined)	n	n	n	6.5	n	n
CCC(C)C1N=C2c3ccccc3N=C(SCc3cccc(F)c3)N2C1=O (centres undefined)	n	n	n	5.2	n	n
O=C(NNC(=O)C12CC3CC(C1)CC(c1ccccc1)(C3)C2)c1ccncc1	n	n	n	6.0	n	n
O=C(Nc1nc(-c2ccccc2)cs1)c1ccc(Cl)s1	n	n	n	n	x	x
CCCCC[C@@](C)(O)/C=C/[C@@H]1[C@@H](C/C=C\CCCC(=O)OC)[C@@H](O)C[C@H]1O	x	x	n	n	x	x
O=C(Nc1cc(C(F)(F)F)ccc1F)C1CCCC1	n	n	n	13	n	n
CN1CCN(C(c2ccccn2)c2cc(Cl)c3cccnc3c2O)CC1 (centres undefined)	n	n	n	n	x	x
c1ccc(Nc2nc(Nc3ccc(N4CCOCC4)cc3)nc3c2ncn3-c2ccsc2)cc1	n	n	n	n	x	x
O=C(O)CCN1C(=O)/C(=C/C=C/c2ccco2)SC1=S	n	n	n	n	x	x
COc1ccc(-n2c(SCC(=O)c3ccc(Br)cc3)nc3ccccc3c2=O)cc1	n	n	n	n	x	x
COC(=O)c1cc([N+](=O)[O-])c(C(=O)OC)cc1Oc1ccc(Cl)cc1	n	n	n	6.4	n	n
Cc1oc(C(=O)O)cc1CSCc1ccoc1C(=O)O	n	n	n	6.1	n	n
NC(=O)c1ccccc1NC(=O)CCn1c(=S)oc2ccccc21	n	n	n	7.8	n	n
O=C(/C=C/c1ccc([N+](=O)[O-])s1)Nc1ccc(F)cc1	n	n	n	n	x	x
C/C(=N/NC(=O)c1cc(O)cc(O)c1)c1ccc(N)cc1	n	n	n	n	x	x
Cc1ccc(C(=O)COC(=O)CN2C(=O)C3C4C=CC(C4)C3C2=O)cc1[N+](=O)[O-] (centres undefined)	n	n	n	12.6	n	n
Cc1nccn1CC(O)COc1cccc2ccccc12 (centres undefined)	n	n	n	n	x	x
CCOC(=O)C1=CN(Cc2ccc(OC)cc2)C=C(C(=O)OCC)C1c1ccccc1OC	n	n	n	n	x	x
COc1ccc(C2CC(c3c(-c4ccccc4)c4cc(Br)ccc4[nH]c3=O)=NO2)cc1 (centres undefined)	n	n	n	8.4	n	n
NC(=O)c1nn2c(c1Br)NC(c1ccccc1)CC2C(F)(F)F (centres undefined)	n	n	n	n	x	x
COc1cc(/C=N/O)cc(Cl)c1OS(=O)(=O)c1ccc(C)cc1	n	n	n	4.9	n	n
O=C(Cc1ccccc1)NCC(=O)OCc1ccccc1	n	n	n	6.3	n	n
Cc1cccc(-c2nc(CCNC(=O)Cc3ccccc3)cs2)c1	n	n	n	5.8	n	n
